# Results taken from the supplement of paper PMC3545927.
# Some of the results follow. How many sequences the whole screen found active is unknown.
# Molecular target: furin, P09958
# Assay: furin cleavage Z-score vs untreated control; higher = more cleavage, active = 3.5 or more, inactive = 1 or less, 8 variable residues between constant flanks
# Description: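 Multiplexed peptide-cDNA fusion cleavage assay. 8-mer variable peptides flanked by constant Cys-Ala (N-term) and Ala-Gly-Asn-Ala-Ser-Ala-Ser-Ala (C-term) and conjugated to a cDNA oligonucleotide were bead-immobilised via the N-terminus. They were treated with purified furin at a 1:10 enzyme:substrate ratio in 50 mM HEPES pH 7.5, 1 mM CaCl2, 100 mM NaCl for 7.5, 15 or 30 min. Released cDNA was counted by next-generation sequencing, and log counts versus no-furin controls were lowess-adjusted and converted to robust Z-scores.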
# Chain of furin, P09958 (P09958 whole entry): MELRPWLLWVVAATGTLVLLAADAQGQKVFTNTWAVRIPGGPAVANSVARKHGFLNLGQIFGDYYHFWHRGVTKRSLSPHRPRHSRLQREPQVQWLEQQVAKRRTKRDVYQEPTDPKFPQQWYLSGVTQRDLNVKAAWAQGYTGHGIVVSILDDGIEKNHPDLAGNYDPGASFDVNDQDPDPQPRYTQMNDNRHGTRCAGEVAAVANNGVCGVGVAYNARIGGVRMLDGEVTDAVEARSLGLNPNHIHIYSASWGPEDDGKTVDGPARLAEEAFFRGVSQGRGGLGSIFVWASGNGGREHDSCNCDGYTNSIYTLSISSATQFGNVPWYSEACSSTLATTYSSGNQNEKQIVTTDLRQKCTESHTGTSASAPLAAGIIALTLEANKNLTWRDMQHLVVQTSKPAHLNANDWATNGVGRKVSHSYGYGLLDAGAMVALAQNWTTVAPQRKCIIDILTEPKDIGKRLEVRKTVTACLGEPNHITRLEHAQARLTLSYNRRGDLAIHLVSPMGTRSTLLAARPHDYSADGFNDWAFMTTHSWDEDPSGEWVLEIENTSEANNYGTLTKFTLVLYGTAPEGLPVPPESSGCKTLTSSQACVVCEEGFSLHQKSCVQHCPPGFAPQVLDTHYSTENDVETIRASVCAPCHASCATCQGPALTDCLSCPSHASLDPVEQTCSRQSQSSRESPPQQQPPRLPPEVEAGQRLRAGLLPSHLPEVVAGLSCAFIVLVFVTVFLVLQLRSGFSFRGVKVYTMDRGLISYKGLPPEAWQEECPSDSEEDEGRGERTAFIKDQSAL
Sequence,furin cleavage Z-score (7.5 min),furin cleavage Z-score (15 min),furin cleavage Z-score (30 min)
CAEVQCHRPSAGNASASA [HC2362],0.385 (inactive),1.46,0.778 (inactive)
CAWRVSAEEYAGNASASA [HC1202],-0.863 (inactive),-1.63 (inactive),-0.815 (inactive)
CAMEECSIHLAGNASASA [HC1724],0.188 (inactive),1.13,0.153 (inactive)
CARTRRCVCVAGNASASA [FS-3213],-0.371 (inactive),-0.858 (inactive),-0.127 (inactive)
CARTRRSINSAGNASASA [FS-2316],7.8 (active),8.93 (active),7.57 (active)
CARTRRTSKPAGNASASA [FS-1937],0.687 (inactive),3.02,2.44
CAVTNDCPNSAGNASASA [HC262],-1.55 (inactive),-2.42 (inactive),-2.48 (inactive)
CAVRSRSIRSAGNASASA [FS-1663],11.3 (active),11.8 (active),8.54 (active)
CAASSRNIRSAGNASASA [FS-924],5.59 (active),8.19 (active),6.71 (active)
CARTRRNIDAAGNASASA [FS-3111],6.35 (active),7.27 (active),4.76 (active)
CAEVVTSTLVAGNASASA [HC2225],-0.125 (inactive),0.377 (inactive),-0.731 (inactive)
CAEKVVCCSMAGNASASA [HC2134],-0.767 (inactive),0.357 (inactive),-1.09 (inactive)
CALDRRSQRSAGNASASA [FS-910],2.25,3.02,4.23 (active)
CALSAFSLHSAGNASASA [HC1605],0.383 (inactive),0.938 (inactive),1.75
CALSRRSIRSAGNASASA [FS-461],10.4 (active),11.5 (active),9.32 (active)
CAMSIRSDRSAGNASASA [FS-1646],1.46,0.662 (inactive),1.58
CALSRRSISKAGNASASA [FS-2871],0.267 (inactive),1.81,-1.35 (inactive)
CAVHFRSIRSAGNASASA [FS-308],8.08 (active),8.31 (active),5.71 (active)
CAMEECSDHLAGNASASA [HC1731],-0.133 (inactive),-1.7 (inactive),1.31
CAKCLIRLKPAGNASASA [HC965],-0.996 (inactive),0.139 (inactive),0.507 (inactive)
CASSPRCKRTAGNASASA [FS-724],6.48 (active),5.33 (active),4.2 (active)
CAPSERTRRTAGNASASA [FS-1553],6.49 (active),7.9 (active),7.83 (active)
CAPSPVVVGTAGNASASA [HC416],0.116 (inactive),0.136 (inactive),-0.669 (inactive)
CATSGITGDNAGNASASA [HC1339],0.521 (inactive),-1.94 (inactive),-2.62 (inactive)
CATLEVVTSTAGNASASA [HC2278],2.04,-0.134 (inactive),-0.107 (inactive)
CAPTGSGKSTAGNASASA [HC776],-0.612 (inactive),-0.784 (inactive),0.917 (inactive)
CASSFRFPRTAGNASASA [FS-196],0.00727 (inactive),0.495 (inactive),1.37
CATSPRTKRTAGNASASA [FS-1576],10.8 (active),10.5 (active),8.67 (active)
CAPTRRTKRTAGNASASA [FS-76],10.6 (active),10.9 (active),7.13 (active)
